High-throughput results from PubChem BioAssay.
The list is not random: actives were taken first. Their share in the collection is about 8.9%.
ALOX12 inhib = qHTS Assay for Inhibitors of 12-hLO (12-human lipoxygenase). Polyunsaturated fatty acid lipoxygenase ALOX12 (Homo sapiens), P18054. purified 12-hLO, xylenol orange hydroperoxide absorbance. Potency, µM (doses to about 57.1 µM), without a hit: top-dose activity change, negative = inhibition, actives largely listed as inhibitors. hit rate 0.12% among 150,000; further: potency means the concentration at half of the fitted maximal effect; nearly all actives have a fitted effect of over 55% in size
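Hydroperoxide output read as Fe(III)-xylenol orange absorbance, 573-to-405 nm ratio, after 30 min reaction with 40 uM arachidonic acid. Enzyme: 150 nM purified human 12hLO, 15 min compound preincubation; 25 mM Hepes pH 7.0, room temperature.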
ALDH1A1 block = qHTS Assay for Inhibitors of Aldehyde Dehydrogenase 1 (ALDH1A1); Aldehyde dehydrogenase 1A1 (Homo sapiens), P00352; Purified ALDH1A1, NADH fluorescence, propionaldehyde substrate; Potency, µM (titrated, usually from 75.3 µM), for inactives: top-dose activity, negative = inhibition, actives largely listed as inhibitors; hit rate 7.3% among 220,000; AID 1030, 2008; active means well fitted inhibition curve with a large enough effect, not every such curve was filed as active; inconclusive means small, poorly fitted or top-dose-only effect, or another doubt; inactive means no such curve, though single readings can be large or run the other way;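 further: potency means the concentration at half of the fitted maximal effect; plate controls were no enzyme wells and a reference inhibitor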
IMPase cell inh = qHTS Assay for Identifying the Cell-Membrane Permeable IMPase Inhibitors; CHO-M1 cells, IP1 accumulation, HTRF TR-FRET ratio; inhibition (IP1 accumulation), % at 46.1 µM; Inositol monophosphatase 1 (Rattus norvegicus), P97697; 120,000 tested, under 10 active; active means well fitted curve in the direction sought with a large enough effect in the signal ratio, not every such curve was filed as active; inconclusive means small, poorly fitted or top-dose-only effect, or a change in a side signal; inactive means no such curve, though single readings can be large or run the other way; the % refers to the signal ratio;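 further: cells stimulated with carbachol in lithium chloride buffer; plate controls were DMSO basal wells for no effect and reference inhibitor wells for full effect; higher means more IMPase inhibition seen as more IP1 and lower FRET ratio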
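In this qHTS, compounds (final up to 46 uM) act on CHO-M1 cells that are then activated through the M1 receptor with carbachol, in pH 7.4 buffer containing 50 mM LiCl, for 30 min. IP1 accumulation is quantified by the IP-One immunoassay.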
NPSR antag = qHTS Assay for Antagonists of the Neuropeptide S Receptor: cAMP Signal Transduction; Q6W5P4; CHO-NPSR cells, cAMP TR-FRET, antagonist mode; Potency, µM (highest dose often 38.3 µM), without a hit: top-dose activity change, negative = inhibition, actives largely listed as inhibitors; hit rate 1% among 220,000; AID 1461, 2008; further: potency means the concentration at half of the fitted maximal effect; nearly all actives have a fitted effect of over 50% in size
Target sequence (Q6W5P4 whole entry, looked up): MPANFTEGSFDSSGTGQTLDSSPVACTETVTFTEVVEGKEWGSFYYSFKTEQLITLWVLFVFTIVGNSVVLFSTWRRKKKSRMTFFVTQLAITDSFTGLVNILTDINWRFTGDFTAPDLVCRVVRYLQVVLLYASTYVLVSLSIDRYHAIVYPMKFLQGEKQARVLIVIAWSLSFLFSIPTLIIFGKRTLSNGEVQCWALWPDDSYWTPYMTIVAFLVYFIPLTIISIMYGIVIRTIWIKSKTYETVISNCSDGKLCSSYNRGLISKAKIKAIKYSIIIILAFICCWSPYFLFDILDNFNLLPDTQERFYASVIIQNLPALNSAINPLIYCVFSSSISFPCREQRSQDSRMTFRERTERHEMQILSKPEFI
HPGD block = qHTS Assay for Inhibitors of HPGD (15-Hydroxyprostaglandin Dehydrogenase); purified HPGD, NADH fluorescence kinetic, PGE2 substrate; AID 894, 2007; hit rate 4.3% among 150,000; Potency, µM, for the others: at the highest dose activity change, negative = inhibition, hits mostly inhibitors; active means well fitted inhibition curve with a large enough effect, not every such curve was filed as active; inconclusive means small, poorly fitted or top-dose-only effect, or another doubt; inactive means no such curve, though single readings can be large or run the other way; further: potency means the concentration at half of the fitted maximal effect
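20 nM HPGD preincubated 15 min at room temperature with compound in 50 mM Tris-HCl pH 8, 0.01% Tween 20. Started with 1 mM NAD+ and 30 uM prostaglandin E2; NADH fluorescence (360/450 nm) read 5 times over 30-s intervals, last minus first.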
IMPase Li cell = qHTS Assay for Identifying the Cell-Membrane Permeable IMPase Inhibitors: Potentiation with Lithium. AID 1457, 2008. CHO-M1 cells, IP1 TR-FRET (IP-One), carbachol + lithium. hit rate 0.35% among 210,000. Potency, µM (doses to about 59.4 µM), without a hit: at the top dose activity, negative = IMPase inhibition, usual class: inhibitors;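 further: IP1 builds up when IMPase is blocked and the TR-FRET signal falls; potency means the concentration at half of the fitted maximal effect; plate controls were basal vehicle for no effect and high inhibitor control for full effect; nearly all actives have a fitted effect of over 50% in size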
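Steps: plate 2000 CHO-M1 cells per well and culture 16–30 h; add compound and lithium; incubate 30 min, 37C; add d2-IP1 tracer and Eu cryptate anti-IP1 antibody in lysis buffer; read after 10 min at room temperature.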
Starred values were filed as active, the others as inactive; ? = inconclusive; nt = no result shown; [ ] = remark or other dose. Unless noted, the call rests on the fitted dose curve; in most records, active means well fitted curve in the direction sought with a large enough effect; inconclusive means small, poorly fitted or top-dose-only effect, or another doubt; inactive means no such curve, though single readings can be large; an effect the other way counts as inactive or inconclusive. Unless noted, on the % scale 0 is the no-effect control and ±100 the full control effect.

SMILES | ALOX12 inhib | ALDH1A1 block | IMPase cell inh | NPSR antag | HPGD block | IMPase Li cell
CC(C)CCn1nnnc1CN1CCN(c2ccc(F)cc2)CC1 | nt | 2% | nt | 21% | nt | 0%
Cc1ccc(COc2ccsc2C(=O)NNC(N)=S)cc1 | nt | 3% | nt | 0% | nt | 10%
CC1CCCN(C(=O)CSc2nnc(-c3c[nH]c4ccccc34)o2)C1 (configuration not stated) | 0% | 14µM* | 7 | -26%[46.1 µM] | 16µM* | -13%[38.3 µM]
CCC/C=N/NC(=O)c1cccc(Br)c1 | nt | 25µM* | nt | 5% | nt | 7%
COc1ccc(C(=O)n2cc(C(=O)c3cc(C)ccc3O)cn2)cc1 | 3% | 0.4µM* | nt | 16% | -12% | -5%
O=C(Cn1nc(-c2ccccc2Cl)ccc1=O)Nc1ccc(Br)cc1 | nt | 7.9µM* | nt | 27% | nt | 13%
COc1ccccc1N1CCN(C(c2ccc(N(C)C)cc2)c2nnnn2CCc2ccccc2)CC1 (configuration not stated) | -2% | 22µM* | 8 | -30%[46.1 µM] | -22% | 8%
Cc1ccc(N=c2ssnc2Cl)cc1 | 28µM* | 2.2µM* | ? | -8%[46.1 µM] | 2.8µM* | -12%[38.3 µM]
CCOc1ccc(NC2c3ccccc3C(=O)N2Cc2ccc3c(c2)OCO3)cc1 (configuration not stated) | -21% | ? | 17 | ? | 28µM* | 14%[38.3 µM]
CN(C)c1ccc(Nc2nc(N)c([N+](=O)[O-])c(N3CCOCC3)n2)cc1 | 0% | -42% | nt | -23% | -10% | 27%
O=c1nc2c(O)cccn2c2c1c(=O)[nH]c1ccccc12 | -4% | 20µM* | -10 | -37% | ? | -18%
Cc1cc(C)cc(C(=O)NC(=S)Nc2ccc3c(c2)OCCO3)c1 | -4% | 13µM* | 1 | 4%[46.1 µM] | nt | nt
O=C(Nc1nnc(-c2ccco2)o1)c1ccc([N+](=O)[O-])s1 | nt | ? | nt | -12% | nt | 0%
COc1ccc2[nH]cc(/C=C/C(=O)c3ccccc3)c2c1 | nt | ? | nt | 30% | nt | nt
Nc1c(C(=O)Nc2ccc(Br)cc2)sc2nc(-c3ccco3)ccc12 | ? | ? | ? | ? | ? | 11µM*
COc1ccc(C/C(N)=N/OC(=O)Cc2ccc(OC)c(OC)c2)cc1 | -6% | -6% | 5 | -5%[46.1 µM] | -6% | 9%[38.3 µM]
O=C(CN1C(=O)C2C3C=CC(C3)C2C1=O)Nc1nc(SCc2ccc(Cl)cc2)n[nH]1 (configuration not stated) | -3% | -7% | 5 | -15%[46.1 µM] | -10% | 0%[38.3 µM]
CN(C)C(=O)CN1CCN(C(=O)CCl)CC1 | nt | 2.8µM* | nt | 14% | nt | -7%
Nc1ccc(C(=O)c2cccs2)cc1 | 0% | -1% | nt | 5% | 22µM* | -5%
N#Cc1nc(COc2ccc(Cl)cc2)oc1N1CCCCCC1 | -11% | ? | 47 | ? | ? | 40%[38.3 µM]
CNc1oc(-c2ccccc2Cl)nc1P(=O)(c1ccccc1)c1ccccc1 | -1% | -7% | nt | ? | -16% | 11%
CCCCOC(=O)Nc1ccc(C(=O)OC)cc1 | -8% | 2% | 4 | -12%[46.1 µM] | -23% | -1%[38.3 µM]
O=C(CSc1cccc[n+]1[O-])c1cc2ccccc2o1 | -10% | ? | -3 | 7.9µM* | 28µM* | 0%[38.3 µM]
Cc1nn(Cc2ccccc2Cl)c(C)c1NC(=O)CCCn1nc(C)c([N+](=O)[O-])c1C | 0% | 16µM* | 7 | -14%[46.1 µM] | -9% | -13%[38.3 µM]
O=C(Cn1c(N2CCN(c3ccccc3)CC2)nc2ccccc21)c1ccccc1 | -2% | -7% | 2 | ? | -12% | 14%
CCC(C)N1C(=O)CN(C2CCCCCC2)C(=O)C1c1ccccc1F (configuration not stated) | nt | 16µM* | nt | -20% | nt | 8%
COc1ccc(/C=N/N=C2\SC(CC(=O)O)C(=O)N2c2ccccc2)cc1 (configuration not stated) | 2% | 20µM* | nt | 4% | -14% | 7%
